Results on 30 molecules are retold here after PubChem BioAssay (NCATS).

Inconclusive results are not listed. A call without a number means that no potency is given here. Active and inactive are the calls of the source. Calls come from the whole dose curve; as a rule, active = well fitted inhibition curve with a large enough effect; inconclusive = small, poorly fitted or top-dose-only effect; inactive = flat fitted curve, though single readings scatter. Peptide text beside a SMILES is read from it.
Potency is the fitted concentration of half-maximal effect.

The subject of one experiment is CP305. The experiment can be described thus: qHTS profiling for inhibitors of Plasmodium falciparum proliferation (AID 504749). Note: nearly all actives have a fitted effect of over 60% in size. The following applies: P. falciparum in erythrocytes, SYBR Green DNA, 72 h; series mostly up to 28.7 µM. The procedure, abridged:
(§1)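 Fluorescence of SYBR Green-bound parasite DNA, read at 485/535 nm, served as the growth measure. Infected erythrocytes were cultured with compound 72 h; artemisinin (0.29 uM) and DMSO wells defined the normalization range.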
In general terms: In qHTS, concentration-response curves come from the screen itself.
As to `C=C1C(=CC=C2CCC[C@@]3(C)[C@@H]2CC[C@H]3[C@H](C)CCCC(C)C)C[C@@H](O)C[C@@H]1O`, the Potency entry was “inactive”.

As for `O=C1C(=O)c2ncccc2-c2cccnc21`, the Potency was 1200 nM (active).

Regarding `O=CCCCC=O`, the Potency entry is “inactive”.

On to `CCCCC(C)(O)C/C=C/[C@H]1[C@H](O)CC(=O)[C@@H]1CCCCCCC(=O)OC` (some centres undefined), for which the Potency entry was “inactive”.

In the case of `CC(C)(C)C(=O)OCOC(=O)[C@@H]1N2C(=O)[C@@H](N=CN3CCCCCC3)[C@H]2SC1(C)C`, the Potency result was “inactive”.

As for `C[C@]12CCC(=O)C=C1CC[C@@H]1[C@@H]2[C@@H](O)C[C@@]2(C)[C@H]1CC[C@]2(O)C(=O)COP(=O)(O)O`, the Potency result is “inactive”.

With `CCOc1ccc(N=Nc2ccc(N)cc2N)cc1`, the Potency entry is “inactive”.

As for `O=C(O)CCC(=O)C(=O)O`, the Potency result is “inactive”.

For the molecule `CC1=CCC(C(C)(C)O)CC1` (centres undefined), the Potency result was “inactive”.

As for `CO[C@H](C(=O)[C@@H](O)[C@@H](C)O)C1Cc2cc3cc(O[C@H]4C[C@@H](O[C@H]5C[C@@H](O)[C@H](O)[C@@H](C)O5)[C@@H](O)[C@@H](C)O4)c(C)c(O)c3c(O)c2C(=O)[C@H]1O[C@H]1C[C@@H](O[C@H]2C[C@@H](O[C@H]3C[C@](C)(O)[C@H](O)[C@@H](C)O3)[C@H](O)[C@@H](C)O2)[C@H](O)[C@@H](C)O1` (some centres undefined), the Potency was 757 nM (active).

In the case of `CCCCCCC(O)C/C=C/CCCCCCCC(=O)O` (centres undefined), the Potency entry was “inactive”.

Consider `Cc1ccccc1OCC(O)CNCCOc1ccc(C(N)=O)cc1` (centres undefined), for which the Potency entry was “inactive”.

On to `COC(F)(F)C(Cl)Cl`, for which the Potency entry was “inactive”.

With `Nc1c(N=Nc2ccc(-c3ccc(N=Nc4cc(S(=O)(=O)O)c5ccccc5c4N)cc3)cc2)cc(S(=O)(=O)O)c2ccccc12`, the Potency result was “inactive”.

On to `Cc1cc(C(=O)NNCc2ccccc2)no1`, for which the Potency entry is “inactive”.

Regarding `CC1(C)C(C=C(Cl)Cl)C1C(=O)OCc1cccc(Oc2ccccc2)c1` (centres undefined), the Potency result was “inactive”.

On to `CCOC(C)=O`, for which the Potency entry is “inactive”.

As to `Cc1c(C)c2c(c(C)c1O)CC[C@@](C)(CCC[C@@H](C)CCC[C@@H](C)CCCC(C)C)O2`, the Potency entry was “inactive”.

For the molecule `CCCCCCCC(=O)O`, the Potency entry was “inactive”.

Consider `CC1(C)S[C@@H]2[C@H](NC(=O)[C@@H](NC(=O)N3CCNC3=O)c3ccccc3)C(=O)N2[C@H]1C(=O)O`, for which the Potency entry is “inactive”.

With `O=C(COc1ccc(Cl)cc1)OCCNC12CC3CC(CC(C3)C1)C2`, the Potency entry is “inactive”.

For `O=C(O)c1cc(=O)c2c3nc4ccccc4oc-3cc(=O)c2[nH]1`, the Potency result is “inactive”.

Take `C[C@]12O[C@H](C[C@]1(O)CO)n1c3ccccc3c3c4c(c5c6ccccc6n2c5c31)CNC4=O`: the Potency was 601 nM (active).

For the molecule `C[C@@H]1CCC2[C@@H](C)[C@@H](O)O[C@@H]3O[C@@]4(C)CC[C@@H]1[C@@]23OO4` (some centres undefined), the Potency was 3.8 nM (active).

For the molecule `CC(=O)N[C@@H](CC(=O)O)C(=O)N[C@@H](CCC(=O)O)C(=O)O` (Ac-Asp-Glu-OH), the Potency entry is “inactive”.

Take `COCC(=O)Nc1cc(Sc2ccccc2)ccc1N=C(NC(=O)OC)NC(=O)OC`: the Potency entry was “inactive”.

With `Nc1c(Br)cc(Br)cc1CNC1CCC(O)CC1` (centres undefined), the Potency result is “inactive”.

With `NC(=O)c1ncn(C2OC(CO)C(O)C2O)n1` (centres undefined), the Potency entry is “inactive”.

As to `COc1ccc2c3c1O[C@H]1C[C@@H](O)C=C[C@@]31CCN(C)C2`, the Potency entry was “inactive”.

The test system of another experiment is CP315. The description is as above. The following applies: P. falciparum in erythrocytes, SYBR Green DNA, 72 h; series mostly up to 28.7 µM. The procedure, abridged: as §1
Turning to `C=C1C(=CC=C2CCC[C@@]3(C)[C@@H]2CC[C@H]3[C@H](C)CCCC(C)C)C[C@@H](O)C[C@@H]1O`, the Potency result was “inactive”.

With `O=C1C(=O)c2ncccc2-c2cccnc21`, the Potency was 2690 nM (active).

As for `O=CCCCC=O`, the Potency result is “inactive”.

As for `CCCCC(C)(O)C/C=C/[C@H]1[C@H](O)CC(=O)[C@@H]1CCCCCCC(=O)OC` (some centres undefined), the Potency entry is “inactive”.

On to `CC(C)(C)C(=O)OCOC(=O)[C@@H]1N2C(=O)[C@@H](N=CN3CCCCCC3)[C@H]2SC1(C)C`, for which the Potency entry is “inactive”.

For the molecule `C[C@]12CCC(=O)C=C1CC[C@@H]1[C@@H]2[C@@H](O)C[C@@]2(C)[C@H]1CC[C@]2(O)C(=O)COP(=O)(O)O`, the Potency entry is “inactive”.

As to `CCOc1ccc(N=Nc2ccc(N)cc2N)cc1`, the Potency result is “inactive”.

On to `O=C(O)CCC(=O)C(=O)O`, for which the Potency entry was “inactive”.

As for `CC1=CCC(C(C)(C)O)CC1` (centres undefined), the Potency result was “inactive”.

With `CO[C@H](C(=O)[C@@H](O)[C@@H](C)O)C1Cc2cc3cc(O[C@H]4C[C@@H](O[C@H]5C[C@@H](O)[C@H](O)[C@@H](C)O5)[C@@H](O)[C@@H](C)O4)c(C)c(O)c3c(O)c2C(=O)[C@H]1O[C@H]1C[C@@H](O[C@H]2C[C@@H](O[C@H]3C[C@](C)(O)[C@H](O)[C@@H](C)O3)[C@H](O)[C@@H](C)O2)[C@H](O)[C@@H](C)O1` (some centres undefined), the Potency is 3380 nM (active).

In the case of `CCCCCCC(O)C/C=C/CCCCCCCC(=O)O` (centres undefined), the Potency entry was “inactive”.

Regarding `Cc1ccccc1OCC(O)CNCCOc1ccc(C(N)=O)cc1` (centres undefined), the Potency result is “inactive”.

On to `IC(I)I`, for which the Potency result was “inactive”.

With `COC(F)(F)C(Cl)Cl`, the Potency result is “inactive”.

For `Nc1c(N=Nc2ccc(-c3ccc(N=Nc4cc(S(=O)(=O)O)c5ccccc5c4N)cc3)cc2)cc(S(=O)(=O)O)c2ccccc12`, the Potency entry was “inactive”.

On to `Cc1cc(C(=O)NNCc2ccccc2)no1`, for which the Potency entry is “inactive”.

On to `CC1(C)C(C=C(Cl)Cl)C1C(=O)OCc1cccc(Oc2ccccc2)c1` (centres undefined), for which the Potency entry was “inactive”.

In the case of `CCOC(C)=O`, the Potency result was “inactive”.

For the molecule `Cc1c(C)c2c(c(C)c1O)CC[C@@](C)(CCC[C@@H](C)CCC[C@@H](C)CCCC(C)C)O2`, the Potency result is “inactive”.

Turning to `CCCCCCCC(=O)O`, the Potency result was “inactive”.

In the case of `CC1(C)S[C@@H]2[C@H](NC(=O)[C@@H](NC(=O)N3CCNC3=O)c3ccccc3)C(=O)N2[C@H]1C(=O)O`, the Potency entry was “inactive”.

In the case of `O=C(COc1ccc(Cl)cc1)OCCNC12CC3CC(CC(C3)C1)C2`, the Potency entry is “inactive”.

On to `O=C(O)c1cc(=O)c2c3nc4ccccc4oc-3cc(=O)c2[nH]1`, for which the Potency result is “inactive”.

Turning to `C[C@]12O[C@H](C[C@]1(O)CO)n1c3ccccc3c3c4c(c5c6ccccc6n2c5c31)CNC4=O`, the Potency is 426 nM (active).

For the molecule `C[C@@H]1CCC2[C@@H](C)[C@@H](O)O[C@@H]3O[C@@]4(C)CC[C@@H]1[C@@]23OO4` (some centres undefined), the Potency was 6.7 nM (active).

As to `CC(=O)N[C@@H](CC(=O)O)C(=O)N[C@@H](CCC(=O)O)C(=O)O` (Ac-Asp-Glu-OH), the Potency result is “inactive”.

Turning to `COCC(=O)Nc1cc(Sc2ccccc2)ccc1N=C(NC(=O)OC)NC(=O)OC`, the Potency entry is “inactive”.

For the molecule `Nc1c(Br)cc(Br)cc1CNC1CCC(O)CC1` (centres undefined), the Potency result was “inactive”.

Turning to `NC(=O)c1ncn(C2OC(CO)C(O)C2O)n1` (centres undefined), the Potency result is “inactive”.

For the molecule `COc1ccc2c3c1O[C@H]1C[C@@H](O)C=C[C@@]31CCN(C)C2`, the Potency result was “inactive”.
